# FBA Mtb inh: inhibits M. tuberculosis FBA enzyme | inhibition, % at 1 µM | AID 588726 | P9WQA3 | purified M. tuberculosis FBA, fluorescence read-out | 360,000 compounds, 2.3% hits
# Target sequence (P9WQA3 whole entry, looked up): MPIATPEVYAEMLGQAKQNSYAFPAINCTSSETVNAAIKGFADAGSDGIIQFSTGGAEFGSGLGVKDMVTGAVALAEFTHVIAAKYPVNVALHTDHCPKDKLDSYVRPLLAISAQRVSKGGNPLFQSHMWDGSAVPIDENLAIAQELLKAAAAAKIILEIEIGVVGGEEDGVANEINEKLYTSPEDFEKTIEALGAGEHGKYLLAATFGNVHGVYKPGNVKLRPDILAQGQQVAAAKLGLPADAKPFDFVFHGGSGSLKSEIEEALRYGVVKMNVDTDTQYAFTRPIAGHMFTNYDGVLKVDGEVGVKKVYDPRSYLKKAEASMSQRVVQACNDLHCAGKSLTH
# Mtb betalactam: beta-lactam sensitization of Mtb H37Rv; inhibition, % at 25 µM; M. tuberculosis H37Rv growth with meropenem, percent inhibition; AID 434955; 330,000 compounds, 0.27% hits; call rule not given here;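 note: growth measured after seven days incubation then overnight dye step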
# Mtb UGM inh: blocks M. tuberculosis UGM enzyme | P9WIQ1 | purified UGM, fluorescence polarization probe displacement | inhibition, % at 10 µM | 320,000 compounds, 0.06% hits | AID 504406; in the data active = inhibition above about 10%, passing the limit was not always enough
# Rv3671c inh: inhibitors of M. tuberculosis serine protease Rv3671c; P9WHR9; inhibition, % at 5.96 µM; 320,000 compounds, 0.048% hits; in the data active = inhibition above about 38%;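 note: extracellular domain of Rv3671c used as enzyme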
# RecA intein inh: Mtb RecA intein splicing inhibition. cell-free RecA intein splicing, fluorescence. inhibition, % (concentration not given with the values). 290,000 compounds, 0.75% hits. AID 2221; in the data active = inhibition above about 30%
# GDH-TPI counter-1: GDH-TPI coupled enzyme inhibition counter-screen | 360,000 compounds, 1.2% hits | GDH-TPI coupled enzyme counterscreen, NADH absorbance | inhibition, % at 4.8 µM; in the data active = inhibition above about 30%
# Mtb FBA inh conf: confirmation of M. tuberculosis fructose-bisphosphate aldolase inhibitors | inhibition, % at 1 µM | 5,600 compounds, 78% hits | purified M. tuberculosis FBA, fluorescence read-out | shares compounds with FBA Mtb inh
# GDH-TPI counter-2: inhibits GDH-TPI coupling enzymes, flagging Mtb FBA hits. AID 652141. shares compounds with FBA Mtb inh. inhibition, % at 1 µM. GDH-TPI coupled enzyme counterscreen, fluorescence. 5,600 compounds, 81% hits; in the data active = inhibition above about 10%
# Hits are given with their value; – = inactive; ? = inconclusive; · = no result given; + = active, no number; ! = not active in a repeat. The list is not random: actives were taken first. Their share in the collection is about 4%. Cut-off read from the data, not from the text of the source, unless noted: active = inhibition above about 27%; inactive = the rest.
SMILES,FBA Mtb inh,Mtb betalactam,Mtb UGM inh,Rv3671c inh,RecA intein inh,GDH-TPI counter-1,Mtb FBA inh conf,GDH-TPI counter-2
CC(C)Nc1nc(Cl)nc(N(C#N)CN2C(=O)c3ccccc3C2=O)n1,–,–,–,–,–,–,·,·
Cc1cc(=O)oc2c(C)c(OC(C)C(=O)N3CC[C@@]4(O)CCCC[C@H]4C3)ccc12 (some centres not stated),–,–,–,–,–,–,·,·
CCOC(=O)C1CCCN(S(=O)(=O)c2cc3[nH]c(=O)c(=O)[nH]c3cc2C)C1 (configuration not stated),47.5,–,–,–,–,–,83.3,58.2
Cc1cc(=O)oc2c3c(cc(OCC(=O)N[C@@H](CC(C)C)C(=O)O)c12)OC(C)(C)CC3,39,–,–,–,–,–,39,35
CCOC(=O)C1(C)CCN1C(=O)c1ccc(F)c(Cl)c1 (configuration not stated),–,·,·,·,·,–,·,·
CC1CCN(C(=O)COC(=O)c2ccccc2NCCO)CC1,92,·,·,·,·,–,131,112
CC(=O)Oc1ccc2nc(-c3ccc(Br)o3)oc(=O)c2c1,–,–,–,–,–,–,·,·
COc1cccc(Nc2ccc(C(=O)O)cc2N)c1,61.9,–,–,–,–,–,49.1,49.0
CCn1c(=O)c2cc(C(=O)NCCC(C)C)sc2c2ccccc21,–,–,–,–,–,–,·,·
COC(=O)C1C(O)=C(C=NC2CCCCC2)C(=O)CC1(C)C (configuration not stated),28,–,–,–,–,–,147,115
COc1ccc(-c2nc(CSCC(=O)N3CCC4(CC3)OCCO4)c(C)o2)cc1OC,–,?,–,–,–,–,·,·
CCOC(=O)Nc1ccc(C(=O)Oc2ccccc2)c(O)c1,–,–,–,–,–,–,·,·
COCCCNC(=O)/C(C#N)=C/c1c(N2CCN(c3cccc(Cl)c3)CC2)nc2c(C)cccn2c1=O,54,–,–,–,–,–,146,120
O=C(Nc1cccc([N+](=O)[O-])c1)Nc1cccs1,–,–,–,–,·,–,·,·
Cc1cccc(N2CCc3c2nc2ccccc2c3N)c1,70!,–,–,–,–,–,52,37
COc1ccc(N/N=C(\C#N)C(=N)N2CCCCC2)cc1,–,–,–,–,–,–,·,·
CC(C)NC(=O)CCCN1C(=O)c2ccccc2Sc2ncccc21,–,–,–,–,–,–,·,·
CCCCn1c(NS(=O)(=O)c2ccccc2)c(C(=O)OCC)c2nc3ccccc3nc21,53,–,–,–,–,–,194,151
CC(C)[C@H](N)c1cn([C@@H](CC(N)=O)C(=O)N2CCNCC2)nn1,–,–,–,–,·,–,·,·
CCN1C(=O)C(=O)N(CC(=O)c2cc(C)n(C3CC3)c2C)C1=O,–,–,–,–,·,–,·,·
CCCCc1cc(=O)oc2cc(OCC(=O)N3CCOCC3)ccc12,30,–,–,–,–,–,139,101
Cc1ccc(C)c(NC(=O)CCC(=O)N2CCOc3ccccc32)c1,–,–,–,–,–,–,·,·
Nc1nc2cc(Cl)c(Br)cc2o1,–,·,·,·,·,–,·,·
OC[C@@H]1[C@@H](c2ccc(Cl)cc2)C(c2ccccc2)=NN1c1ccccc1,54.3,·,·,·,·,–,109.9,78.5
CCn1cc(S(=O)(=O)NC2CCCCC2)cn1,–,–,–,–,–,–,·,·
SMILES,FBA Mtb inh,Mtb betalactam,Mtb UGM inh,Rv3671c inh,RecA intein inh,GDH-TPI counter-1,Mtb FBA inh conf,GDH-TPI counter-2
CC1Cc2ccccc2N1C(=O)COC(=O)c1ccccc1NCCO (configuration not stated),109,–,–,–,–,–,80,67
Nc1nccc(/C=C/c2c(F)cccc2Cl)n1,–,–,–,–,–,–,·,·
O=C(/C=C/c1cccc([N+](=O)[O-])c1)OCC(=O)N1CCCCC1,–,·,·,·,·,–,·,·
Cn1c(=O)c2c(nc(SCCN3CCCCC3)n2Cc2ccc(Cl)cc2)n(C)c1=O,44,–,–,–,–,–,80,68
COc1ccc(C(CNC(=O)c2cccc(S(=O)(=O)Nc3cccc(C)c3)c2)N2CCOCC2)cc1 (configuration not stated),–,–,–,–,–,–,·,·
Nc1ncnc2oc(-c3ccco3)c(-c3ccco3)c12,31,–,–,–,–,–,+,143
Cc1cc(C)cc(NC(=O)COc2ccc3c(C)c(Cc4ccccc4)c(=O)oc3c2)c1,·,–,–,–,–,·,·,·
CCOC(=O)N1CCN(C(=O)COc2ccc3c(c2)C(=O)CC(C)(C)O3)CC1,41.0,–,–,–,–,–,133.8,114.0
Cc1ccc(Cn2c(N)c(S(=O)(=O)c3cccs3)c3nc4ccccc4nc32)cc1,–,–,–,–,–,–,·,·
O=C(NC1CCCC1)c1ccc2c(c1)N(Cc1ccccc1)CCS2,90,–,–,–,–,–,103,116
CN1CCN(C(=O)c2cccc(-c3cnc4cnc(-c5ccccc5Oc5ccccc5)cn34)c2)CC1,36,·,·,·,·,–,113,102
O=C(CSc1nc2ccccc2o1)N/N=C/c1ccccc1,–,–,–,–,–,–,·,·
COc1ccc(S(=O)(=O)N2CCN(C(=O)C3CC(=O)N(c4ccccc4F)C3)CC2)cc1OC (configuration not stated),32.8,·,·,·,·,–,149.8,93.6
Cc1cc(=O)oc2cc(OCCCC[n+]3ccccc3)ccc12,35,–,–,–,–,–,169,+
O=C(CSc1nc2nc(-c3cccs3)cc(C(F)(F)F)c2c(=O)[nH]1)NCc1ccco1,95,–,–,–,–,–,–,–
CCOc1ccccc1C(=O)Oc1ccc2ccc(=O)oc2c1,66.2,–,–,–,–,–,83.3,81.1
Cc1nn(-c2ccccc2)c2sc(C(=O)NCCN3CCOCC3)cc12,33,–,–,–,–,–,92,83
CSc1nnc(-c2cccn(Cc3cccc(Cl)c3)c2=O)o1,87,–,–,–,–,–,+,+
N=c1c(C(=O)NC2CCCCC2)cc2c(=O)n3ccccc3nc2n1Cc1cccnc1,107,–,–,–,·,–,+,+
CCN(C(=O)COC(=O)CCCOc1ccc(Cl)cc1C)c1c(N)n(Cc2ccccc2)c(=O)[nH]c1=O,–,·,·,·,·,–,·,·
Cc1ccc(NC(=O)CSc2nnc(CNC(=O)c3ccco3)n2C)cc1C,–,–,·,–,–,–,·,·

# Screens as filed in PubChem BioAssay.
